High-throughput results deposited in PubChem BioAssay by several laboratories.
An excerpt weighted towards active compounds, which were near 1.3% of everything screened.
Sa ugtP lethal – kills S. aureus RN4220 lacking UgtP; S. aureus RN4220 ugtP deletion, OD600 growth, 16 h; actives 0.54% (n = 330,000); growth inhibition, % (concentration not given with the values); AID 1259309; in the data active = growth inhibition above about 68%;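 also: plate controls were untreated wells for no effect and antibiotic for full effect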
TcdB inh – inhibitors of Clostridioides difficile toxin B glycohydrolase | P18177 | TcdB glycohydrolase enzymatic assay, plate reader | inhibition, % at 9.99 µM | actives 0.24% (n = 350,000) | AID 652162; in the data active = inhibition above about 10%
MazEF act – increases E. coli MazEF RNase cleavage of RNA | actives 0.32% (n = 350,000) | activation, % at 20 µM | AID 504720 | P0AE70 | FAM/BHQ RNA-DNA oligo cleavage fluorescence, 5 h; in the data active = activation above about 50%
Target sequence (P0AE70 whole entry, looked up): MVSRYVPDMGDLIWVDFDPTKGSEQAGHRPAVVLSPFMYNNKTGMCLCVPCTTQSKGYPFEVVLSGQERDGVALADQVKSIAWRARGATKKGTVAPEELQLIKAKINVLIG
RN4220 kill – kills Staphylococcus aureus RN4220; S. aureus RN4220 growth, OD600, 16 h; inhibition, % (test concentration not listed); actives 0.33% (n = 330,000); AID 1259311; in the data active = inhibition above about 85%;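 also: plate controls were untreated cells for no effect and reference antibiotic for full effect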
Mtb hypoxia inh – inhibitors of hypoxia-regulated fluorescent reporter in Mycobacterium tuberculosis; M. tuberculosis hypoxia-regulated fluorescent reporter, fluorescence; fluorescence inhibition, % (concentration not given with the values); actives 0.1% (n = 300,000); AID 1159583; in the data active = fluorescence inhibition mostly above about 23%, no sharp cut-off; inactive = mostly below about 17%
PfHsp40 rescue – restores yeast growth despite PfHsp40 toxicity. AID 504582. S. cerevisiae expressing PfHsp40, growth rescue, ATP luminescence. actives 0.68% (n = 340,000). growth rescue, % at 12.5 µM; in the data active = growth rescue above about 28%, passing the limit was not always enough; inconclusive = no clear call, values can overlap the other calls;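 also: yeast W303a lacking pdr1 and pdr3 grown in galactose medium; growth measured after three days at 30 °C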
* marks the source's active call; other numbers are inactive results; ? = inconclusive; . = not tested or not shown; ! = not active in a repeat.

SMILES	Sa ugtP lethal	TcdB inh	MazEF act	RN4220 kill	Mtb hypoxia inh	PfHsp40 rescue
O=S(=O)(Cc1cccc(F)c1)c1c[nH]c2ccccc12	-2	15*	-20	17	4	-1
Cc1cc(C)c2nc(NNC(=O)c3ccc(S(=O)(=O)N4CCc5ccccc5C4)cc3)sc2c1	-20	0	1	-3	7	0
Cc1cnc(C(=O)N2CCN(S(=O)(=O)c3cc(C(F)(F)F)cc(C(F)(F)F)c3)CC2)cn1	13	1	3	23	1	-1
COc1ccccc1N=Nc1ccc(O)c2ncccc12	-18	1	-8	5	24	4
Oc1ccccc1-c1cc(-c2cccc(F)c2)n[nH]1	-2	.	16	-7	12	193*
O=C(CC(=O)N/N=C/c1ccc(O)cc1)N/N=C/c1ccc(O)cc1	.	24*	2	.	.	1
O=C1C(=O)N(CCN2CCOCC2)C(c2ccccn2)/C1=C(/O)c1ccc(F)cc1 (configuration not stated)	-3	.	5	4	19	55*
O=C(Nc1cccc(Cl)c1)ON=C1c2ccccc2-c2ccccc21	-34	2	1	-4	8	37*
CC(Cl)C(=O)c1c(N)n(C)c(=O)n(C)c1=O (configuration not stated)	15	0	1	7	8	0
NC(=O)c1c(NC(=O)C2COc3ccccc3O2)sc2c1CCN(Cc1ccccc1)C2 (configuration not stated)	2	1	258*	-1	-6	1
Cc1nc2cc(C(=O)O)ccc2n1-c1ccc(F)cc1F	12	.	8	-1	.	2
CC(C)=CCc1cc(-c2oc3cc(O)cc(O)c3c(=O)c2O)ccc1O	-8	1	57*	3	.	4
CCCC#Cc1ccc2c(c1)O[C@H](CN(C)C(C)=O)[C@H](C)CN([C@@H](C)CO)S2(=O)=O	.	0	.	.	.	.
CC(=NNC(=O)C1CC1)c1ccc(N2CCOCC2)cc1	1	.	.	0	-4	.
CO[C@@H]1CN(C)C(=O)c2cc(NC(C)=O)ccc2OC[C@@H](C)N(C(=O)CC2CC2)C[C@H]1C	.	0	.	.	.	.
NC(=NOC(=O)COc1ccc([N+](=O)[O-])cc1)c1ccncc1	5	.	.	4	7	.
CCOC(=O)c1c(C)[nH]c(C(=O)COC(=O)COc2ccccc2C=O)c1C	6	.	-2	12	10	2
Fc1ccc(Cn2ccc(-c3cnc(-c4ccccc4)s3)n2)cc1	21	.	-10	-12	.	58*
COC(=O)Nc1nc(-c2ccccc2)c(C(=O)c2ccc(Cl)cc2)s1	-19	.	52*	0	2	4
Cc1cc(C)nc(-n2nc(C)c(Sc3ccc(F)cc3)c2N)n1	-5	2	4	4	9	89*
CC(=O)Nc1ccc(S(=O)(=O)N2CCC(C(=O)NCCC(=O)Nc3ccccc3)CC2)cc1	-1	1	5	-1	-10	-1
O=C(NCc1ccco1)c1ccc2nccnc2c1	7	-1	-2	4	12	1
COc1ccccc1-c1ccc([C@@H]2[C@@H](CO)N3CCCCN(C(=O)CN4CCOCC4)C[C@@H]23)cc1	.	0	.	.	.	.
CC(C(=O)NC1C(=O)N2C(C(=O)O)=C(CSc3nnnn3C)CSC12)n1cc(Cl)cn1 (configuration not stated)	100*	1	5	100*	.	0
CCOc1ccc(CCNC(=O)c2ccc(CS(=O)Cc3cccc(Cl)c3)o2)cc1 (configuration not stated)	96*	3	9	-6	2	1
SMILES	Sa ugtP lethal	TcdB inh	MazEF act	RN4220 kill	Mtb hypoxia inh	PfHsp40 rescue
c1ccc(OCCSc2nnc3sc4ccccc4n23)cc1	3	12*	-3	9	-2	3
CO[C@H]1O[C@H](CO)[C@@H](OC(=O)Nc2cccc(F)c2)[C@H](OC(=O)Nc2ccccc2)[C@@H]1OC(=O)Nc1ccccc1	.	-1	.	.	.	.
CCCOc1ccc(N2C(=O)CC(N3CCC(C(=O)OCC)CC3)C2=O)cc1 (configuration not stated)	9	.	10	7	5	523*
O=C(Nc1nc(-c2ccccc2)cs1)c1ccccc1NS(=O)(=O)c1ccc(F)cc1	95*	.	-6	93*	12	7
Cc1cccc(OCCC(=O)NCC(=O)Nc2cccc(C)c2C)c1	-2	19*	-5	2	3	0
Oc1ccc(Cc2ccccc2Cl)c(O)c1	-30	13*	-6	-9	12	3
CC1=C(C(=O)O)N2C(=O)C(NC(=O)c3nn(C)cc3Cl)C2SC1 (configuration not stated)	7	.	7	4	.	-2
Cn1ccnc1COc1ccc(C=NO)cc1	5	.	.	5	1	.
Cc1ccsc1C=NNC(=O)c1nnn(-c2nonc2N)c1C	-3	.	.	-1	7	.
COc1ccc(-c2ccc3c(c2)[C@@H]2[C@@H](CCN2C(=O)CN2CCOCC2)[C@H](CO)N3)cc1	.	12*	.	.	.	.
CO[C@H]1CN(C)C(=O)c2cc(NC(=O)C3CC3)ccc2OC[C@@H](C)N(Cc2cccc(F)c2)C[C@@H]1C	.	0	.	.	.	.
Cc1nonc1C(=O)NN=Cc1ccncc1	3	.	.	1	3	.
Cc1nc2c(-c3ccccc3)c(C)[nH]n2c(=O)c1Cc1ccccc1	-7	-1	9	2	6	-2
Cc1ccc(S(=O)(=O)NC23CC4CC(CC(C4)C2)C3)cc1	.	1	3	.	.	107*
CC(C)CC#Cc1ccc([C@@H]2[C@H](CO)N3CCCCN(C(=O)c4ccc5c(c4)OCO5)C[C@@H]23)cc1	.	1	.	.	.	.
O=C(Cc1ccsc1)NNC(=O)c1ccccc1O	-2	1	6	5	11	171*
COc1ccc(NC(=O)C(C)N=C2NS(=O)(=O)c3ccccc32)cc1S(N)(=O)=O (configuration not stated)	0	0	-4	0	26*	-1
O=C(NCc1ccc(F)cc1)[C@@H]1[C@@H](CO)[C@@H]2Cn3c(cccc3=O)[C@H]1N2C(=O)Cc1ccccn1	.	0	.	.	.	.
CCc1nc(C)cn1S(=O)(=O)c1ccc([N+](=O)[O-])cc1	94*	0	-2	97*	3	0
C[C@H](CO)N1C[C@H](C)[C@H](CN(C)C(=O)CC2CC2)Oc2cc(C3=CCCC3)ccc2S1(=O)=O	.	0	.	.	.	.
CCCC#Cc1ccc2c(c1)O[C@@H](CN(C)C(=O)c1ccncc1)[C@@H](C)CN([C@@H](C)CO)S2(=O)=O	.	-1	.	.	.	.
COc1cccc(-c2sc3ccc(OC)cc3c2-c2ccc(OCCN(C)C)cc2)c1	.	4	14	.	.	31*
O/N=C\c1ccccc1Oc1ccc(F)cc1	.	1	13	.	.	59*
O=C(Nc1nnc(C2=COCCO2)o1)c1cccc(C(F)(F)F)c1	82	2	-6	95*	2	1
COC(=O)/C=C1\C(=O)N(c2nc3ccc(OC)cc3s2)C(=S)N1c1ccc(F)cc1	3	.	.	1	3	.
O=C(NN=Cc1cccnc1)c1ccccc1Br	2	.	.	1	5	.
CC(C)=CCc1c(-c2ccc(O)cc2O)oc2c3c(cc(O)c2c1=O)OC(C)(C)C=C3	99*	.	-4	97*	.	.
